PLK1 PBD inh: PLK1 (human) polo-box domain binding inhibition. P53350. Plk1 PBD binding of FITC phosphopeptide, fluorescence polarization. Potency, µM, actives largely listed as inhibitors. 360,000 compounds, 2.8% hits. AID 720504; note: series mostly up to about 57 µM; nearly all actives have a fitted effect of over 65% in size
Target sequence (P53350 whole entry, looked up, the tested form may be a part): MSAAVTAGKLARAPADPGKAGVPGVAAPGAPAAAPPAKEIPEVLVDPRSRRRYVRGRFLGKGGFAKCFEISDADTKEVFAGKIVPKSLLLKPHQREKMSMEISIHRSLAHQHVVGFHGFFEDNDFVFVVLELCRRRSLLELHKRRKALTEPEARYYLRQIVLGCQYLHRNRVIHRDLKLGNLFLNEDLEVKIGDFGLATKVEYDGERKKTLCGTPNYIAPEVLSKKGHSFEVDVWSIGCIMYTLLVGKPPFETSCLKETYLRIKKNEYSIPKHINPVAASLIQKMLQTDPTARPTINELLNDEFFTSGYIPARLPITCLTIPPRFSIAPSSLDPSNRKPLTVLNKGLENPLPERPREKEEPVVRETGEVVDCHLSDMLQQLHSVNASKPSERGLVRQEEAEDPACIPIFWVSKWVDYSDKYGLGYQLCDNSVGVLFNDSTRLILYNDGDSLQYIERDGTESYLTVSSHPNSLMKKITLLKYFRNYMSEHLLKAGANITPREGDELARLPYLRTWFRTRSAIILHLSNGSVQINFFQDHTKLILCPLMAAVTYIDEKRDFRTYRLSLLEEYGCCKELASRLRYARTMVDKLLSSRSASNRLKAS
Sfp PPTase inh: blocks B. subtilis Sfp PPTase activity | AID 1490 | Potency, µM, usual class: inhibitors | Biochemical Sfp PPTase activity, qHTS | Q9F4F7 | 310,000 compounds, 3.5% hits;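 note: the enzyme is Sfp with the accession as filed and its product quenches rhodamine fluorescence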
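After 15 min at room temperature with compound, 15 nM Sfp received 5 uM rhodamine-CoA plus 12.5 uM BHQ-2-ybbR (50 mM Hepes pH 7.6, 10 mM MgCl2). Rate came from the fluorescence difference over 30 min, ex 525/em 598 nm.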
ALDH1A1 block: ALDH1A1 (human) enzyme inhibition; 220,000 compounds, 7.3% hits; Potency, µM (highest dose often 75.3 µM), hits mostly inhibitors; P00352; Purified ALDH1A1, NADH fluorescence, propionaldehyde substrate; AID 1030; active = well fitted inhibition curve with a large enough effect, not every such curve was filed as active; inconclusive = small, poorly fitted or top-dose-only effect, or another doubt; inactive = no such curve, though single readings can be large or run the other way
VP16 counter: Gal4-VP16 reporter inhibition counter-screen; Drosophila S2 Gal4-VP16 UAS-luciferase, luminescence, 20 h; Potency, µM (series often up to 53.6 µM), actives largely listed as inhibitors; 310,000 compounds, 3.5% hits;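 note: Gal4-VP16 expression switched on by copper sulfate through the metallothionein promoter; nearly all actives have a fitted effect of over 50% in size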
RORgamma inh: inhibitors of mouse ROR gamma transcriptional activity | AID 2551 | Drosophila S2 Gal4-RORgamma UAS-luciferase reporter, 20 h | P51450 | 310,000 compounds, 5.4% hits | Potency, µM (highest dose often 53.6 µM), actives largely listed as inhibitors; note: nearly all actives have a fitted effect of over 60% in size
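Stably transfected Drosophila Schneider cells are the test system, with ROR gamma fused to Gal4 and luciferase under UAS control; luminescence is read after 20 hr of 700 uM copper sulfate induction at ambient temperature.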
A number is an active result; 0 = inactive; ? = inconclusive; - = no result given; [ ] = remark or other dose. A selection: hits, their analogues and other compounds. The true share with any hit is near 12%. Unless noted, calls come from the whole dose curve; as a rule, active = well fitted curve in the direction sought with a large enough effect; inconclusive = small, poorly fitted or top-dose-only effect, or another doubt; inactive = no such curve, though single readings can be large; an effect the other way counts as inactive or inconclusive.

SMILES | PLK1 PBD inh | Sfp PPTase inh | ALDH1A1 block | VP16 counter | RORgamma inh
O=C(NC(=S)NCc1ccccc1)c1ccccc1 | 0 | 0 | ? | ? | 3.16µM
Cc1ccc(S(=O)(=O)N2CCCC2C(=O)OCc2ccco2)cc1 (configuration not stated) | 0 | ? | 2.82µM | 0 | 0
Cc1nc2c(sc3nc4c(cc32)COC(C)(C)C4)c(=O)o1 | 0 | 0 | 28µM | 0[0.365 µM] | 0
CCCCCCc1cc2cc(C(=O)Nc3ccccc3)c(=O)oc2cc1O | 0 | 0 | 0 | 4.47µM | ?
CC(=O)Nc1ccc(-c2ccnc3c2CC(C(=O)NCCC(F)(F)F)O3)cc1 (configuration not stated) | 0 | - | - | - | -
COc1ccc(OC)c(N)c1 | 0 | 0 | ? | 0 | ?
Cn1cccc1C(=O)N1CCC2(CCN(C(=O)Nc3cccc(F)c3)CC2)CC1 | - | 0 | 0 | 0 | 0
COc1cc(C)c(CNc2ccc(OC)c(OC)c2)cc1C | - | 0 | 25µM | 0 | 0
CC(C)(C)NC(=O)/C(=C/c1ccco1)c1ccccc1 | 0 | ? | 0 | 0 | 0
Cc1nc(S/C(=C/c2ccc(-c3cccc(Cl)c3)o2)C(=O)O)n[nH]1 | 0 | 44.7µM | 0 | 3.55µM | 1.26µM
O=C(N/N=C/c1ccccn1)c1ccc([N+](=O)[O-])cc1 | 0 | 0 | 0 | 0 | 0
CCc1nc2ccc(C(=O)NCc3ccc4c(c3)OCO4)cn2c1N(C)Cc1cccs1 | 0 | - | - | - | -
COC(=O)c1ccc2cc(OC)cc([N+](=O)[O-])c2n1 | 0 | - | - | - | -
COc1ccc(CN2C(=O)c3ccccc3C2c2nnnn2-c2c(C)cccc2C)cc1OC (configuration not stated) | 0 | - | - | - | -
COc1cc(OC)c2c(-c3ccccc3)cc(=O)oc2c1C(CCN1CCCC(C)C1)c1ccc2c(c1)OCO2 (configuration not stated) | 0 | ? | - | 0 | 0
N/C(=N\OCc1ccc([N+](=O)[O-])cc1)c1ccccn1 | 0 | 0 | 0 | 2.5µM | 1.6µM
CCN1C(=O)[C@H]2[C@@H](c3ccc(C)cc3)N[C@]3(CCCN(Cc4ccco4)C3=O)[C@H]2C1=O | 0 | - | - | - | -
CC(=O)NCCc1nc2ccccc2n1Cc1cc(C)ccc1C | 0 | 0 | - | 0 | 0
NC(=S)N/N=C/c1ccc(-c2ccc([N+](=O)[O-])cc2)o1 | 23.8µM | 3.55µM | 0.891µM | ? | 7.08µM
O=C(CSc1cccc2cccc(Cl)c12)OCC(=O)N1CCN(C(=O)c2ccco2)CC1 | ? | 0 | 11µM | 0 | 0
NC(=O)NC(=O)CC1S/C(=N/N=C2/NC(=O)CS2)NC1=O (configuration not stated) | 0 | 0 | 0 | 0 | 0
O=c1oc2ccccc2cc1-c1ccccc1 | 0 | 0 | ? | 0 | 0
CC(C)(C)NC(=O)C1c2ccccc2OCC(=O)N1Cc1ccccc1 (configuration not stated) | 0 | - | - | - | -
Cc1ccc(C(=O)N2CCc3ccccc32)cc1[N+](=O)[O-] | 30µM | 0 | - | 0 | 0
N#CCCN(C(=O)COC(=O)CCc1nc2ccccc2c(=O)[nH]1)c1ccc(F)cc1 | 0 | - | - | - | -
SMILES | PLK1 PBD inh | Sfp PPTase inh | ALDH1A1 block | VP16 counter | RORgamma inh
COc1ccc(C(=O)c2c(C)c3cc(C)ccc3n2CC(O)CN2CCOCC2)cc1 (configuration not stated) | 0 | 0 | 11.2µM | 0 | ?
CCN=c1scc(-c2ccco2)n1/N=C/c1ccc(OC)c(O)c1 | 0 | 50µM | ? | 0 | 0
CCOC(=O)N1CCN(C(=O)/C=C/c2ccc([N+](=O)[O-])cc2)CC1 | 0 | 0 | 0 | 0 | 0
COC(=O)N[C@@H](c1cccc(F)c1)C(C(C)=O)C(=O)OC (some centres not stated) | - | 0 | 0 | 0 | 0
COc1ccc(C(c2nnnn2C(C)(C)C)N2CCN(c3nc4ccccc4s3)CC2)cc1 (configuration not stated) | 0 | 0 | 0 | ? | ?
Cc1cccc(N(CC(=O)N2CCCCCC2)S(C)(=O)=O)c1 | 0 | 0 | - | 0 | 0
Cc1sc(C(C2C(=O)CC(C)(C)CC2=O)C2C(=O)CC(C)(C)CC2=O)cc1[N+](=O)[O-] | 4.74µM | 6.31µM | 12.6µM | ? | ?
CC(=O)c1ccc(OCCCC(=O)Nc2ccc(C)c(S(=O)(=O)N(C)C)c2)cc1 | 0 | 0 | ? | 0 | ?
CCCCc1nc2c(c3c1C[C@H](C)OC3)CN(C(=O)NCCCC(=O)OCC)CC2 | - | 0 | 0[13.5 µM] | - | -
CCCOc1ccc(C2=CSC3=NCCN23)cc1[N+](=O)[O-] | 30µM | 0 | - | 0 | 0
CC(NC(=O)c1ccccc1Cl)NC(=O)c1ccccc1Cl | 0 | 0 | - | 0 | 0
CC1(C)[C@@H](OC(=O)CCC(=O)O)CC[C@@]2(C)[C@H]1CC[C@@]1(C)[C@H]2C(=O)C=C2[C@H]3C[C@](C)(C(=O)O)CC[C@]3(C)CC[C@@]21C | - | 0 | 0 | 0 | 0[2.98 µM]
CCN1CCc2c(sc(N)c2C(N)=O)C1 | 21µM | 50µM | ? | 0 | 0
COC(=O)c1ccccc1NC(=O)NCc1ccncc1 | 21µM | 0 | ? | 0 | 0
Cc1ccc(-c2nc3cc(C)c(Br)c(C)n3c2Cc2ccsc2)cc1 | 0 | - | - | - | -
O=C(c1cc(-c2ccc(Cl)cc2)on1)N1CCOCC1 | 0 | 0 | 0 | ? | 10µM
COc1ccccc1N(CC(=O)N/N=C/c1c(O)ccc2ccccc12)S(C)(=O)=O | 0 | 0 | 0 | ? | 13µM
COc1cc(CNCCCN2CCOCC2)ccc1OCC(=O)NC(C)(C)C | 0 | 0 | 0 | 0 | 0
N=C1C(c2nc3ccccc3[nH]2)=C(O)CN1c1ccccc1 | 0 | 0 | 0 | ? | 14.1µM
Fc1ccc(NC(=S)Nc2cccnc2)cc1Cl | 0 | 28µM | 28µM | 0 | 0
Fc1ccc(Br)cc1C1C=C(c2ccc(Br)cc2)Nc2ncnn21 (configuration not stated) | 0 | 0 | 0 | ? | 6.3µM
O=C(O)c1c2c(c(O)c3c1CN(C1CCCCC1)CO3)OCN(C1CCCCC1)C2 | - | - | 0[13.5 µM] | - | -
c1ccc2c(c1)CC1(CCCCC1)n1nnnc1-2 | 0 | 0 | 13µM | 0 | 0
CC1(C)CC(=O)C(N=Nc2cccc([N+](=O)[O-])c2)=C(O)C1 | 0 | 0 | - | 0 | 0
COc1ccc(NS(=O)(=O)c2ccc3oc(SC)nc3c2)cc1 | 21.2µM | 50.1µM | - | 0 | ?
COc1ccc(-c2nc3ccccn3c2NCc2ccc3c(c2)OCO3)cc1 | 0 | 0 | ? | 0 | ?
N=C1C(c2nc3ccccc3[nH]2)=C(O)CN1c1ccc(CC(=O)O)cc1 | 0 | ? | 23.8µM | 0 | ?
O=C(Nc1ccccc1C(=O)N/N=C/c1ccc(F)cc1)c1ccccc1Br | 0 | 0 | ? | ? | 10µM

From PubChem BioAssay
